# Compounds with a hit are over-represented: about 10% of the library has one in this group of screens.
# G9a block – qHTS Assay for Inhibitors of Histone Lysine Methyltransferase G9a; G9a H3K9 monomethylation, AlphaScreen, 2 h; Potency, µM (top dose mostly 102 µM), for inactives: at the highest dose activity, negative = inhibition, usual class: inhibitors; 8.8% of 350,000 active; note: % is set by controls: 0 for no effect and ±100 for the full control effect; nearly all actives have a fitted effect of over 75% in size
#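 G9a (20 nM) was preincubated 15 min with compound, then reacted 2 h at room temperature with 500 nM biotin-H3K9 peptide and 20 µM SAM. Monomethyl-H3K9 detected by AlphaScreen using anti-H3K9me1 antibody.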
# JMJD2A Tudor – qHTS Assay for Inhibitors of JMJD2A-Tudor Domain; Lysine-specific demethylase 4A (Homo sapiens), O75164; AlphaScreen JMJD2A-Tudor / H3K4me3 peptide binding; Potency, µM (titrated, usually from 114 µM), for the others: at the top dose activity change, negative = inhibition, usual class: inhibitors; 4.4% of 390,000 active; AID 504339, 2011; note: % is set by controls: 0 for no effect and ±100 for the full control effect; nearly all actives have a fitted effect of over 50% in size
# Target sequence (O75164 whole entry, looked up, the tested form may be a part): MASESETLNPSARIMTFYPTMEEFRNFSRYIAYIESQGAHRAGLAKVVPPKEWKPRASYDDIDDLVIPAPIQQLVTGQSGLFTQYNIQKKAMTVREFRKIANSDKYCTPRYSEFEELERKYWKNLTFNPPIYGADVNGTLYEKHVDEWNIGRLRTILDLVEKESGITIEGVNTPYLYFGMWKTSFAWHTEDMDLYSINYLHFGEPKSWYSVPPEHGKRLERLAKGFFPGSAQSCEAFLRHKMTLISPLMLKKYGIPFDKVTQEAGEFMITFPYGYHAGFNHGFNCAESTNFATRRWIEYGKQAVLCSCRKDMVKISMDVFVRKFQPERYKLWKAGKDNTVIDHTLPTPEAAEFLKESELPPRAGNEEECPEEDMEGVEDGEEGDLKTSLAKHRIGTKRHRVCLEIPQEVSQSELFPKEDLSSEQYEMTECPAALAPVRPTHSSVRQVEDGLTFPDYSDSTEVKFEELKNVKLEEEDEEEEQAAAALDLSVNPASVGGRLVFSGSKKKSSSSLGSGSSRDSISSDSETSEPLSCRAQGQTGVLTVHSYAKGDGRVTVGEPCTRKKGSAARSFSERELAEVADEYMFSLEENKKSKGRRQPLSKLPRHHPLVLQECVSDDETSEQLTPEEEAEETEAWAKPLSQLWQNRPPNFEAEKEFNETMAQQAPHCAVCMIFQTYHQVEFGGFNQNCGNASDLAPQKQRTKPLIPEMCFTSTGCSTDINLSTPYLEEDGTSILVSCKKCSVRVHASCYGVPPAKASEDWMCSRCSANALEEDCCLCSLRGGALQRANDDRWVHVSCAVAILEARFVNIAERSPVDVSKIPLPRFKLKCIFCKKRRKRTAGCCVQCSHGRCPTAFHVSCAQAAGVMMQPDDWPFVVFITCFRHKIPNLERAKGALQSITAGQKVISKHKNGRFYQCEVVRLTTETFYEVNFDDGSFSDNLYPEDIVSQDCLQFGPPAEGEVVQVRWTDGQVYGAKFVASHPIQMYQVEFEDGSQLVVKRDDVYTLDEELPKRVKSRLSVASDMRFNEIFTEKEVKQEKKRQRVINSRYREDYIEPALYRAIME
# BAZ2B inh – qHTS Assay for Inhibitors of BAZ2B. Bromodomain adjacent to zinc finger domain protein 2B (Homo sapiens), Q9UIF8. AlphaScreen BAZ2B-H3K14Ac peptide displacement. Potency, µM (doses to about 114 µM), without a hit: at the highest dose activity change, negative = inhibition, hits mostly inhibitors. 4.4% of 360,000 active; note: % is set by controls: 0 for no effect and ±100 for the full control effect; nearly all actives have a fitted effect of over 60% in size
#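 AlphaScreen displacement of biotin-H3(5-23)K14Ac peptide (50 nM final) from BAZ2B (50 nM final) in PBS pH 7.4, 0.01% Tween-20; complex preformed 30 min RT, then compounds (top 110 uM) 30 min RT, beads 20 min dark.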
# GLS inhibitor – qHTS for Inhibitors of Glutaminase (GLS) | Glutaminase kidney isoform, mitochondrial (Homo sapiens), O94925 | GLS enzymatic activity, qHTS titration | Potency, µM (highest dose often 45.5 µM), for inactives: at the highest dose activity change, negative = inhibition, hits mostly inhibitors | 0.21% of 410,000 active | AID 624170, 2012; note: % is set by controls: 0 for no effect and ±100 for the full control effect
#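 Glutamate formation by hKGA was monitored fluorometrically using coupled glutamate oxidase, HRP and Amplex Red. Substrate was added as 1 mM L-glutamine solution; incubation was 30 min at RT after an initial read.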
# HP1b binding inh – HTS for Inhibitors of HP1-beta Chromodomain Interactions with Methylated Histone Tails; Chromobox protein homolog 1 (Homo sapiens), P83916; AlphaScreen HP1-beta / biotin-H3K9me3 peptide binding; Potency, µM (series often up to 114 µM), without a hit: at the top dose activity change, negative = inhibition, hits mostly inhibitors; 0.56% of 390,000 active; AID 540317, 2011; note: nearly all actives have a fitted effect of over 70% in size
#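 Compound inhibition of the preformed complex between 50 nM HP1-beta and 50 nM biotinylated H3K9me3 peptide was read by AlphaScreen. Buffer was PBS pH 7.4 with 0.01% Tween-20. Incubations ran 30 min at room temperature, with 10 ug/mL donor/acceptor beads.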
# * hit, by the source's call; ? = inconclusive; . = not tested or not shown; [ ] = another dose, or the depositor's remark. Calls come from the whole dose curve; as a rule, active = well fitted curve in the direction sought with a large enough effect; inconclusive = small, poorly fitted or top-dose-only effect, or another doubt; inactive = no such curve, though single readings can be large; an effect the other way counts as inactive or inconclusive. Potency is the fitted concentration of half-maximal effect.
SMILES,G9a block,JMJD2A Tudor,BAZ2B inh,GLS inhibitor,HP1b binding inh
COc1ccc(S(=O)(=O)NC(C)C(=O)Nc2ccccc2C(F)(F)F)cc1 (centres undefined),11µM*,5%,-4%,-6%,19%
Cc1ccc(CN2CCN(/N=C/c3ccc(O)c(O)c3)CC2)cc1,.,22µM*,50µM*,?,20µM*
CCCC(=O)N(Cc1cc(=O)[nH]c2ccccc12)c1ccc(C)cc1,25µM*,89µM*,-3%,-3%,-9%
CCN(CC)C(=O)c1[nH]cnc1C(=O)Nc1ccc(Cl)cc1,-3%[0.501 µM],-33%,50µM*,2%,37%
O=C(NCc1ccccc1)[C@]1(C(F)(F)F)C[C@H](CCC2CCCCC2)CCCO1,.,41%,.,.,85%
c1ccc(CN2CC[C@@H](Nc3nccn4ccnc34)C2)cc1,.,.,.,-1%,.
COc1ccc(Nc2cc(C(=O)NCCCN3CCN(c4ccccc4F)CC3)c3ccccc3n2)c(OC)c1,13µM*,10µM*,.,19%,-33%
COc1ccc(NC(c2ccccc2)c2ccncc2)cc1 (centres undefined),7.1µM*,45µM*,71µM*,-1%,8%
CCN(CC)C(=O)c1[nH]cnc1C(=O)Nc1ccc(OC)cc1,-1%[59 µM],-9%,-38%,3%,18%
COc1ccc(C2(O)CN(c3ccccc3)C3=[N+]2CCS3)cc1OC (centres undefined),-19%,-4%,71µM*,-12%,28%
O=C(NCc1cccs1)C1CCN(S(=O)(=O)c2ccccc2F)CC1,79µM*,-1%,-6%,-12%,41%
COc1ccc(C(=O)NCc2nnc(SCC(=O)Nc3ccccc3)n2-c2ccccc2)cc1,-16%[59 µM],-11%,0%[57.1 µM],-8%,42%
COC(=O)Nc1ccc(NC(C)=O)cc1,8%[59 µM],-11%,4%,-7%,18%
COc1ccc(C(=O)CC(=O)C(=O)Nc2ccccc2)cc1,-1%,-14%,71µM*,13%,50%
COc1ccc(C(=O)COC(=O)C2CC3CCCC(C2)C3=O)cc1Br (centres undefined),12%[0.501 µM],-5%,-4%,-15%,38%
O=C(O)/C=C/C(=O)Nc1ccc(OCc2ccccc2)cc1,56µM*,-18%,-28%,5%,51%
CC(=O)n1c(Cl)c(NC(=O)CCl)c2ccccc21,?,-3%,45µM*,-7%,26%
COc1cccc(CNC(=O)Cn2c(=O)ccc3cc(S(=O)(=O)N4CCC(C)CC4)ccc32)c1,-4%[59 µM],-21%,-27%,-19%,9%[57 µM]
Cc1cccc(Oc2ccc(NC(=O)C3CC=CCC3C(=O)O)cc2)c1 (centres undefined),45µM*,?,?,-3%,20%
Cc1ccc2c(c1)c1c3n2CCN(C(=O)CCl)C3CCC1 (centres undefined),?,?,56µM*,9%,-7%
O=C(NNc1ccnc2cc(Cl)ccc12)C1CCCCC1,6%,-10%,-15%,?,4%
C/C=C/COC(=O)c1[nH]c2c(c1C)C(=O)CC(c1ccc(N(C)C)cc1)C2 (centres undefined),35µM*,89µM*,?,-3%,-12%
CC1=NN(c2ccccc2)C(=O)/C1=C\c1cc(C)n(-c2ccccc2)c1C,3.5µM*,-27%,?,-4%,?
Cc1cc(C(=O)CSc2nnnn2-c2ccccc2)c(C)n1CCc1ccccc1,4%,-17%,6%,10%,18%
CCCNC(=O)Cn1cnc2sc(C(=O)NCCN(CC)CC)c(C)c2c1=O,79µM*,5%,0%,-2%,20%
SMILES,G9a block,JMJD2A Tudor,BAZ2B inh,GLS inhibitor,HP1b binding inh
Cn1ccc2cc(S(=O)(=O)N3CCCN(C(=O)Nc4ccccc4Br)CC3)ccc21,-3%[59 µM],-25%,-14%,-9%,6%[57 µM]
CCOC(=O)C1CCCN(C(=O)c2cc(Cl)ccc2Cl)C1 (centres undefined),45µM*,-11%,-3%,2%,21%
Cc1nc(NC(=O)c2ccc(Cl)cc2)sc1-c1csc(Nc2cccc(F)c2)n1,50µM*,.,-3%[57.1 µM],.,.
O=C1OC2(CCCCC2)OC(=O)C1=CNc1nccs1,50µM*,-12%,-22%,34%,32%
Cc1oc2ccc(O)c(CN3CCCC3)c2c1C(=O)Nc1ccc(C(C)C)cc1,1%[59 µM],-24%,?,48%,19%
COc1ccc(-n2nc3cc(C)c(NC(=O)c4ccc(-c5ccc(Cl)cc5)o4)cc3n2)cc1,10%[59 µM],-17%,4%,-7%,14%
N#CCCN(C(=O)COC(=O)c1ccc2c(=O)n3c(nc2c1)CCC3)c1ccccc1,31%,14µM*,-6%,-14%,-8%
CC(=O)N1CCN(c2ccc(NCc3cccc4ccccc34)cc2)CC1,8.9µM*,22µM*,32µM*,?,?
COc1ccc(N(CC(=O)NCCC2=CCCCC2)S(=O)(=O)c2ccc(C)cc2)cc1,-12%,.,-12%,.,.
CCOC(=S)SCC(=O)N1CCc2ccccc2C1C1C(=O)CC(C)(C)CC1=O (centres undefined),?,-26%,?,-5%,25%
CC1(C#CC[N+]2(C)CCCCC2)CCC2C(O1)c1ccccc1OC2(C)C (centres undefined),3.2µM*,-26%,56µM*,-5%,?
COc1cc(NS(=O)(=O)c2ccc(Nc3nc(-c4ccccc4)cs3)cc2)nc(OC)n1,?,?,50µM*,?,-22%
O=C(COC(=O)c1ccc2ccccc2c1)Nc1ncc(C(F)(F)F)cc1Cl,13%[12.7 µM],-6%,10%,19%,18%
COc1cc(OC)cc(C(=O)Nc2nc(CC(=O)NC(C)c3ccccc3)cs2)c1 (centres undefined),?,-32%,50µM*,2%,0%
O=C(CSc1ccccc1F)NC(=O)NC1CCCC1,.,.,.,-3%,.
COCC(=O)Oc1cc(-c2ccc(C)cc2C)c(OC(=O)COC)c(-c2ccc(C)cc2C)c1,.,.,.,-5%,.
Clc1ccc(Sc2ccccn2)cc1,.,4%,66%,-7%,54%
COc1ncc2nc(-c3cn(C)c4ccccc34)c(=O)n(CCc3ccccc3)c2n1,14%[0.501 µM],.,.,.,.
CN1C(=O)CSC1=S,14%[12.7 µM],-11%,?,-1%,24%
Cc1ccc(NCCCn2cnc3c(OCc4ccccc4)ncnc32)cc1C,.,50µM*,.,4%,?
CCN(CC)c1ccc(NC(=S)NC(=O)C2CCC2)cc1,40µM*,45µM*,22µM*,37%,?
CNC(=O)[C@H](Cc1c[nH]c2ccccc12)NC(=O)[C@@H](CC(=O)NO)CC(C)C,-1%[12.7 µM],.,.,23%,.
CCCCNC(=O)c1ccc2c(c1)NC(=O)C(CS(=O)(=O)Cc1ccc(C)cc1)N2 (centres undefined),?,-25%,2%[57.1 µM],-19%,-9%

# Assay outcomes as filed in PubChem.
